Measured values from the supplement of paper PMC10849652.
Targets with a hit are over-represented here; the source holds about 7,900 in all. About 0.6% of all pairs of compound and target were hits.

Experiments:
Test in all cases: log2 fold change, soluble protein after heating vs DMSO (PISA); higher = thermal stabilisation; K562 cells, 10 uM, 30 min; active = over 0.2 and 3.5 SD of the protein, either way, in both replicates (recomputed)
[1] = compound: Cc1ccc(NC(=O)c2ccc(CN3CC[C@H](N(C)C)C3)c(C(F)(F)F)c2)cc1Nc1nccc(-c2cncnc2)n1 [bafetinib]
Summary of the method: (§1)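 Values are thermal stability changes relative to control samples and are taken from duplicates. They are stated as log2 fold changes. Before quantification by TMTpro 16plex LC-MS/MS with equalised channel sums, K562 cells at 2×10^6 cells/mL were treated with 10 μM compound for 30 min, heated in aliquots for 3 min across 48°C-58°C, pooled, extracted in PBS with 0.5% NP-40 at 4°C, and centrifuged at 21,000xg for 90 min to give the soluble supernatant.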

[2] = compound: Cc1cccc(CC(=O)N2CCc3c2ccc(-c2cn(C)c4ncnc(N)c24)c3F)n1
Summary of the method: as §1

[3] = compound: Cc1cn(-c2cc(NC(=O)c3ccc(C)c(Nc4nccc(-c5cccnc5)n4)c3)cc(C(F)(F)F)c2)cn1 [nilotinib]
Summary of the method: as §1

[4] = compound: Cc1nc(Nc2n[nH]c3c2CN(C(=O)N[C@H](CN(C)C)c2ccccc2)C3(C)C)c2sccc2n1
Summary of the method: as §1

[5] = compound: Cc1nc(Nc2ncc(C(=O)Nc3c(C)cccc3Cl)s2)cc(N2CCN(CCO)CC2)n1 [dasatinib]
Summary of the method: as §1

[6] = compound: Cc1ncc(-c2ccnc(Nc3ccc(S(C)(=O)=O)cc3)n2)n1C(C)C
Summary of the method: as §1

[7] = compound: Cn1cc(-c2ccc3c(c2)CCN3C(=O)Cc2cccc(C(F)(F)F)c2)c2c(N)ncnc21
Summary of the method: as §1

[8] = compound: Cn1cc(-c2ccc3nnc(C(F)(F)c4ccc5ncccc5c4)n3n2)cn1
Summary of the method: as §1

[9] = compound: Cn1cncc1[C@@](N)(c1ccc(Cl)cc1)c1ccc2c(c1)c(-c1cccc(Cl)c1)cc(=O)n2C [tipifarnib]
Summary of the method: as §1

[10] = compound: FC(F)(F)c1ccc(/C=C/c2nc(COc3ccc(CCCCn4ccnn4)cc3)co2)cc1 [mubritinib]
Summary of the method: as §1

[11] = compound: NC(=O)Nc1cc(-c2cccc(F)c2)sc1C(=O)N[C@H]1CCCNC1
Summary of the method: as §1

[12] = compound: NC(=O)c1cnc(N[C@@H]2CCCC[C@@H]2N)nc1Nc1cccc(-n2nccn2)c1
Summary of the method: as §1

[13] = compound: NC1(c2ccc(-c3nc4ccn5c(=O)[nH]nc5c4cc3-c3ccccc3)cc2)CCC1
Summary of the method: as §1

[14] = compound: NCC(=O)Nc1ccc(-n2nc(C(F)(F)F)cc2-c2ccc3c(ccc4ccccc43)c2)cc1
Summary of the method: as §1

[15] = compound: Nc1ccccc1NC(=O)c1ccc(CNC(=O)OCc2cccnc2)cc1 [entinostat]
Summary of the method: as §1

[16] = compound: O=C(CCCCCCC(=O)Nc1ccccc1)NO [vorinostat]
Summary of the method: as §1

[17] = compound: O=C(CCCCCCNC(=O)c1cnc(N(c2ccccc2)c2ccccc2Cl)nc1)NO [citarinostat]
Summary of the method: as §1

[18] = compound: O=C(O)c1ccc2c(c1)nc(Nc1cccc(Cl)c1)c1ccncc12 [silmitasertib]
Summary of the method: as §1

[19] = compound: O=C1NC(=O)C(c2cnc3ccccn23)=C1c1cn2c3c(cc(F)cc13)CN(C(=O)N1CCCCC1)CC2
Summary of the method: as §1

[20] = compound: c1cc(OCCN2CCCCC2)cc(-c2n[nH]c3ccc(-c4nnc[nH]4)cc23)c1
Summary of the method: as §1

Measured: log2 fold change

ERLIN2 (UniProt O94905)
Sequence of UniProt O94905 (O94905 whole entry, looked up): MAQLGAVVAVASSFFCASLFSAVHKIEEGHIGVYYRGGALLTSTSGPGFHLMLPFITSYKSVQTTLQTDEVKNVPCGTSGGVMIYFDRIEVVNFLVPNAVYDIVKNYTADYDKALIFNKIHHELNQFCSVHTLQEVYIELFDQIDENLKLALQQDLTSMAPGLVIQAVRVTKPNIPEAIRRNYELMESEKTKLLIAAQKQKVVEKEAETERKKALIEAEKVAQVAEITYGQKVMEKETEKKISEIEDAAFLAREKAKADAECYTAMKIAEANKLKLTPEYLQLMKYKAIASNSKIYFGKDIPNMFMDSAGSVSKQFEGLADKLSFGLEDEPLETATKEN
inactive: [1] 0.039 | [2] 0.032 | [3] -0.107 | [4] 0.012 | [5] -0.023 | [6] 0.023 | [7] -0.104 | [8] 0 | [9] 0.024 | [10] -0.049 | [11] 0.04 | [12] -0.047 | [13] -0.01 | [14] -0.062 | [15] 0.032 | [16] 0.048 | [17] 0.011 | [18] 0.002 | [19] 0.069 | [20] -0.044

FAM117A (UniProt Q9C073)
Sequence of UniProt Q9C073 (Q9C073 whole entry, looked up): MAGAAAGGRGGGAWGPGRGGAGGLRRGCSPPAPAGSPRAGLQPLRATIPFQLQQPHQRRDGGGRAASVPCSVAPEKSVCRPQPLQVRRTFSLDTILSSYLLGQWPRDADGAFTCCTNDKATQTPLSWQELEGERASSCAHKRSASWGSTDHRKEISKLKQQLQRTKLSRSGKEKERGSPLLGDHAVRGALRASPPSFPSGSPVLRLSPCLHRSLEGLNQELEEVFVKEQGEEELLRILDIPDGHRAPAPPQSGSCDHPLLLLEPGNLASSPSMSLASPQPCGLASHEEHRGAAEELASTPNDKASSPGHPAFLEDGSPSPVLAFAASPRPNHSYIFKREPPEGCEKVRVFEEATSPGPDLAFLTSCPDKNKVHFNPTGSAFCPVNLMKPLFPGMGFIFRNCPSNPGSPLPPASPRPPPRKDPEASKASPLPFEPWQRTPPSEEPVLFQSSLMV
active: [18] -0.422 | [20] -0.251
inactive: [1] -0.021 | [2] 0.004 | [3] -0.047 | [4] -0.083 | [5] -0.046 | [6] -0.018 | [7] 0.016 | [8] 0.032 | [9] 0.039 | [10] 0.024 | [11] -0.135 | [12] 0 | [13] -0.05 | [14] -0.03 | [15] 0.046 | [16] -0.011 | [17] 0.043 | [19] 0.038

DPP8 (UniProt Q6V1X1)
Sequence of UniProt Q6V1X1 (Q6V1X1 whole entry, looked up): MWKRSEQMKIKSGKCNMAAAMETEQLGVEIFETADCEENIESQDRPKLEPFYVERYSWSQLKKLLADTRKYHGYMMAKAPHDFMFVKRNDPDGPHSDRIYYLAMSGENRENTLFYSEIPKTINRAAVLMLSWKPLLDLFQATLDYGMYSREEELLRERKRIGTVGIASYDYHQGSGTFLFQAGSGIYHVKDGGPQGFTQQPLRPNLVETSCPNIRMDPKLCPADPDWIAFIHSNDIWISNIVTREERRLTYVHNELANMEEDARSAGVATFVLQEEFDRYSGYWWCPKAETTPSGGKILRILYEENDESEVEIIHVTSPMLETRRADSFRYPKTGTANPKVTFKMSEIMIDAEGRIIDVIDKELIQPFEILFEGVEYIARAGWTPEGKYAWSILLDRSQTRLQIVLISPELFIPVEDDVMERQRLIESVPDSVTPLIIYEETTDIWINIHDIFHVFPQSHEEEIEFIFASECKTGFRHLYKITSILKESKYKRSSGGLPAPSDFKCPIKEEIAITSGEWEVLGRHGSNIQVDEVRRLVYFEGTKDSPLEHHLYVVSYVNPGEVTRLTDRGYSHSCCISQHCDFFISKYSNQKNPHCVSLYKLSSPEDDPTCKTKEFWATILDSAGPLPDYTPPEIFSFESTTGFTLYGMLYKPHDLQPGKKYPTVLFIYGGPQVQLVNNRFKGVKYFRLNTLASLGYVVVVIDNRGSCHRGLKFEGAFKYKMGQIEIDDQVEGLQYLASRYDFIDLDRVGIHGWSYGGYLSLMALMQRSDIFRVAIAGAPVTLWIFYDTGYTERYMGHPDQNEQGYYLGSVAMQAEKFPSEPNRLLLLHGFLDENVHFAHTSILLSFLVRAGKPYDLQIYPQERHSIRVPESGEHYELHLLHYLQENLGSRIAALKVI
active: [17] -0.325
inactive: [1] -0.054 | [2] -0.035 | [3] 0.027 | [4] -0.019 | [5] 0.014 | [6] -0.001 | [7] 0.048 | [8] 0.054 | [9] 0.065 | [10] 0.036 | [11] -0.243 | [12] -0.126 | [13] -0.04 | [14] -0.079 | [15] -0.124 | [16] -0.021 | [18] 0.063 | [19] -0.114 | [20] 0.219

EIF4E isoform 2 (UniProt P06730)
Sequence of UniProt P06730 (P06730 whole entry, looked up): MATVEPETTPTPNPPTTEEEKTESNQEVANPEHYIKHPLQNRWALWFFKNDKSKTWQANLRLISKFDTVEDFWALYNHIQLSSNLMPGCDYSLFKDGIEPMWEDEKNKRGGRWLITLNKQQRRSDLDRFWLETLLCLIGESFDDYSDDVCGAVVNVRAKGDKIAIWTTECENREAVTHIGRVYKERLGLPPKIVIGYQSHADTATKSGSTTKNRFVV
inactive: [1] 0.012 | [2] 0.05 | [3] 0.199 | [4] -0.072 | [5] 0.013 | [6] 0.272 | [7] 0.125 | [8] 0.082 | [9] -0.029 | [10] 0.045 | [11] 0.005 | [12] 0.226 | [13] 0.059 | [14] 0.126 | [15] -0.073 | [16] -0.01 | [17] -0.026 | [18] 0.102 | [19] -0.044 | [20] 0.141

EXOC6 (UniProt Q8TAG9)
Sequence of UniProt Q8TAG9 (Q8TAG9 whole entry, looked up): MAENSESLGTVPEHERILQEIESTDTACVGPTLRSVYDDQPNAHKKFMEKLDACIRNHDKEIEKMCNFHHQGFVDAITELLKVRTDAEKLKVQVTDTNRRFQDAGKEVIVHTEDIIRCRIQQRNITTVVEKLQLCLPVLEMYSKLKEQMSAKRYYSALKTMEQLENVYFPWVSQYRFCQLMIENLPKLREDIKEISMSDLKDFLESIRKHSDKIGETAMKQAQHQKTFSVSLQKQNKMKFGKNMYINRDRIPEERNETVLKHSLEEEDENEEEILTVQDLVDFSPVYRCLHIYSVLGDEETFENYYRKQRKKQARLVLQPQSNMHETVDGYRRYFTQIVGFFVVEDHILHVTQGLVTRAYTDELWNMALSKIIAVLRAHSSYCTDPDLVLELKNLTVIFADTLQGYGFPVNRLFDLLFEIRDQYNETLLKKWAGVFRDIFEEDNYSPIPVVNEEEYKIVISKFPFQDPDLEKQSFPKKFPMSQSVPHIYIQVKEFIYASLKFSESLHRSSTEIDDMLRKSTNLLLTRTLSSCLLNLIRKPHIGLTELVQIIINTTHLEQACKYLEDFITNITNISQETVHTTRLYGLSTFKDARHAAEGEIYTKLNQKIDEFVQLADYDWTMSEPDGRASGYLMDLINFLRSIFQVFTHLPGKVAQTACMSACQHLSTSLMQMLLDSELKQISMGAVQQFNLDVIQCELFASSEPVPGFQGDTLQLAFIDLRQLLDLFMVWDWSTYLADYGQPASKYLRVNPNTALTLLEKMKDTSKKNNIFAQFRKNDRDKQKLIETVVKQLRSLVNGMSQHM
inactive: [1] -0.013 | [2] 0.036 | [3] -0.013 | [4] -0.196 | [5] -0.22 | [6] -0.013 | [7] 0.042 | [8] 0.028 | [9] -0.076 | [10] 0.07 | [11] -0.052 | [12] -0.091 | [13] -0.258 | [14] -0.078 | [15] 0.045 | [17] 0.023 | [18] 0.049 | [19] 0.03 | [20] 0.007
active: [16] 0.324

CTNNB1 (UniProt P35222)
Sequence of UniProt P35222 (P35222 whole entry, looked up): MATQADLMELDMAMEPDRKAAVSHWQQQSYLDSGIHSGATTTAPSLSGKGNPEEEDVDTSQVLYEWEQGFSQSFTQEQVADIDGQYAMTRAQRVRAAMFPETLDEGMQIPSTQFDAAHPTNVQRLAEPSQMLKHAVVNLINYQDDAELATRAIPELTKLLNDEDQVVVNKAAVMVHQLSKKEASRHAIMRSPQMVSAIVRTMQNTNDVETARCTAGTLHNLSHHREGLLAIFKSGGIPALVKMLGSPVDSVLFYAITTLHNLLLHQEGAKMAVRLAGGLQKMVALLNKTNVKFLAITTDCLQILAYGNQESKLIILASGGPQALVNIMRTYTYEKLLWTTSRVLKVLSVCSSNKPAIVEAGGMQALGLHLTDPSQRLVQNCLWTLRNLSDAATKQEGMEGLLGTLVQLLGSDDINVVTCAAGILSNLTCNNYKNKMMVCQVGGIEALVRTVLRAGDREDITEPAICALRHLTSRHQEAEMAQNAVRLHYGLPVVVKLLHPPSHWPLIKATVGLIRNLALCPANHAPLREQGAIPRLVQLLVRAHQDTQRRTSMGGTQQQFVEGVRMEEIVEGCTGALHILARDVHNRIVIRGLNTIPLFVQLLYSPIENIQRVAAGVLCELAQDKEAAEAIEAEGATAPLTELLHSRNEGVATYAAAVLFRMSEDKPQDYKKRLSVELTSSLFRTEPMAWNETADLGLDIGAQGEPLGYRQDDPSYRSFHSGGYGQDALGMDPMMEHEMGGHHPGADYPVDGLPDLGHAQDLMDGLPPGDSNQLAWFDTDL
active: [6] 0.858 | [19] 1.3
inactive: [1] 0.026 | [2] 0.057 | [3] -0.056 | [4] 0.205 | [5] -0.149 | [7] -0.004 | [8] -0.021 | [9] -0.115 | [10] 0.076 | [11] -0.14 | [12] -0.06 | [13] -0.18 | [14] -0.2 | [15] -0.078 | [16] -0.001 | [17] 0.093 | [18] 0.03 | [20] -0.107

EBNA1BP2 (UniProt Q99848)
inactive: [1] 0.312 | [2] -0.114 | [3] 0.114 | [4] -0.089 | [5] 0.226 | [6] -0.004 | [7] -0.499 | [8] -0.176 | [9] 0.134 | [10] -0.124 | [11] 0.05 | [12] 0.006 | [13] 0.195 | [14] 0.158 | [15] -0.029 | [16] 0.133 | [17] 0.041 | [18] 0.151 | [19] 0.352 | [20] -0.292

DAB2 (UniProt P98082)
inactive: [1] -0.041 | [2] 0.085 | [3] -0.152 | [4] 0.002 | [5] -0.178 | [6] -0.098 | [7] 0.01 | [8] -0.007 | [9] -0.042 | [10] -0.024 | [11] -0.006 | [12] -0.033 | [13] -0.124 | [14] 0.016 | [15] -0.026 | [16] -0.066 | [17] 0.037 | [18] 0.102 | [19] 0.001 | [20] -0.041

EEA1 (UniProt Q15075)
inactive: [1] -0.043 | [2] -0.021 | [3] 0.013 | [4] 0 | [5] 0.061 | [6] 0.004 | [7] -0.015 | [8] 0.028 | [9] 0.007 | [10] 0.041 | [11] 0.013 | [12] -0.014 | [13] 0.006 | [14] -0.014 | [15] -0.023 | [16] 0.004 | [17] -0.001 | [18] 0.015 | [19] 0.006 | [20] -0.043

CTSL (UniProt P07711)
Sequence of UniProt P07711 (P07711 whole entry, looked up): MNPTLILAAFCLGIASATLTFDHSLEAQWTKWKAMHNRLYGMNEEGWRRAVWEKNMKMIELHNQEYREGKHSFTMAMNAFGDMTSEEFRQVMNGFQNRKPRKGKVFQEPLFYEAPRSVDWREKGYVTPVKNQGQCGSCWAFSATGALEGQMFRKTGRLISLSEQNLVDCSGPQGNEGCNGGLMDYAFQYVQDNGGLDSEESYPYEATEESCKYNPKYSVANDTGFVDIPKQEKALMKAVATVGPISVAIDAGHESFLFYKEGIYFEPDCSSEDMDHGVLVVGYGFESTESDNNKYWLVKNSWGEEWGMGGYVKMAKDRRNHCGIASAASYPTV
inactive: [1] -0.261 | [2] -0.046 | [3] 0.041 | [4] 0.103 | [5] 0.14 | [6] 0.004 | [7] 0.013 | [8] 0.045 | [9] 0.145 | [10] -0.006 | [11] 0.082 | [12] -0.045 | [13] -0.123 | [14] 0.039 | [15] -0.074 | [16] -0.053 | [17] -0.018 | [18] 0.027 | [19] -0.079 | [20] -0.011

DAG1 (UniProt Q14118)
Sequence of UniProt Q14118 (Q14118 whole entry, looked up): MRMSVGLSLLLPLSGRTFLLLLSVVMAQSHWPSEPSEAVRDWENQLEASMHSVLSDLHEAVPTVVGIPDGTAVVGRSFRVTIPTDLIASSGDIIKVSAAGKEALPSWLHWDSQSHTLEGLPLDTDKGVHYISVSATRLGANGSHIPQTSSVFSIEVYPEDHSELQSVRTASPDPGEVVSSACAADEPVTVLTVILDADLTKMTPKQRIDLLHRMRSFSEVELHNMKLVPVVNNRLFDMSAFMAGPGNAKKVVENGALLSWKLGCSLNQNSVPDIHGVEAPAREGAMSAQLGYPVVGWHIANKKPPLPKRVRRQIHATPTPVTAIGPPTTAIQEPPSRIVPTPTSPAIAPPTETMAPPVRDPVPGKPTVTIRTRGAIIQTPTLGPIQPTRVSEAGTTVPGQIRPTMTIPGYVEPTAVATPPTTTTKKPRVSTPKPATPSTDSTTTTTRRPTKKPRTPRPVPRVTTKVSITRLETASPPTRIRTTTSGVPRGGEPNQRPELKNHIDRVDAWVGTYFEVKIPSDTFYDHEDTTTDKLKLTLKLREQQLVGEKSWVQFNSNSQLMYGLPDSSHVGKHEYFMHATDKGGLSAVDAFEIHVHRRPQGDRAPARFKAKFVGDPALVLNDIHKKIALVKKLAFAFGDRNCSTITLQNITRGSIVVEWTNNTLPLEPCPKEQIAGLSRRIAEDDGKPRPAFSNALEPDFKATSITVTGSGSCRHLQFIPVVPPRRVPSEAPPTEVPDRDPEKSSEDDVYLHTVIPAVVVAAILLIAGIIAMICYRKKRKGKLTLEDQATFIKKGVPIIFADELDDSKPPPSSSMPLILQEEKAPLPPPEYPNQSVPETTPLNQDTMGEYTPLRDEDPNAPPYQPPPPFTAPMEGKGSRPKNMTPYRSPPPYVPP
inactive: [1] 0.03 | [2] -0.076 | [3] 0.085 | [4] 0.003 | [5] 0.025 | [6] -0.008 | [7] -0.001 | [8] 0.073 | [9] 0.035 | [10] 0.05 | [11] -0.035 | [12] 0.123 | [13] 0.081 | [14] -0.054 | [15] -0.013 | [16] 0.023 | [17] -0.015 | [18] -0.005 | [19] -0.015 | [20] -0.001

DCTN1 isoform 4 (UniProt Q14203)
inactive: [1] 0.057 | [2] 0.037 | [3] -0.052 | [4] -0.052 | [5] -0.256 | [6] -0.018 | [7] 0.003 | [8] -0.015 | [9] -0.054 | [10] 0.038 | [11] 0.002 | [12] -0.052 | [13] -0.033 | [14] 0.019 | [15] 0.049 | [16] 0.029 | [17] 0.007 | [18] 0.046 | [19] 0.081 | [20] -0.089

DCAF6 isoform 3 (UniProt Q58WW2)
inactive: [1] -0.071 | [2] 0.009 | [3] 0.009 | [4] 0.02 | [5] 0.008 | [6] -0.013 | [7] -0.016 | [8] 0.031 | [9] 0.027 | [10] 0.017 | [11] 0 | [12] 0.019 | [13] 0.026 | [14] 0.007 | [15] -0.005 | [16] 0.003 | [17] 0.021 | [18] 0.045 | [19] -0.009 | [20] -0.008

EIF3J (UniProt O75822)
Sequence of UniProt O75822 (O75822 whole entry, looked up): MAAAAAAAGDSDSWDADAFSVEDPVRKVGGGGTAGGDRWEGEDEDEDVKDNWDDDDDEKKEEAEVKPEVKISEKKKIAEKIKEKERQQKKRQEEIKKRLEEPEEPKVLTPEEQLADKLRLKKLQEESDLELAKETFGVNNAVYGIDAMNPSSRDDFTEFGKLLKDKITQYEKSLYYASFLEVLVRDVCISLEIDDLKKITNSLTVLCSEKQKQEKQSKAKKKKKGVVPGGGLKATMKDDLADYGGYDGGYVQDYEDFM
active: [2] 0.266
inactive: [1] -0.067 | [3] 0.001 | [4] -0.019 | [5] -0.018 | [6] 0.008 | [7] 0.022 | [8] -0.014 | [9] -0.013 | [10] 0.033 | [11] 0.035 | [12] -0.033 | [13] -0.072 | [14] 0.007 | [15] 0.012 | [16] 0.143 | [17] 0.001 | [18] 0.042 | [19] -0.017 | [20] 0.022

DCTPP1 (UniProt Q9H773)
inactive: [1] -0.053 | [2] 0.105 | [3] 0.008 | [4] -0.013 | [5] 0.068 | [6] -0.025 | [7] 0.073 | [8] 0.029 | [9] 0.074 | [10] 0.047 | [11] -0.051 | [12] 0.117 | [13] -0.014 | [14] 0.028 | [15] 0.062 | [16] -0.093 | [17] 0.005 | [18] -0.003 | [19] -0.001 | [20] 0.008

DBN1 isoform 3 (UniProt Q16643)
active: [5] 0.264
inactive: [1] -0.106 | [2] 0.032 | [3] -0.05 | [4] -0.043 | [6] -0.041 | [7] -0.22 | [8] -0.069 | [9] 0.086 | [10] 0 | [11] 0.098 | [12] 0.027 | [13] -0.039 | [14] -0.003 | [15] -0.036 | [16] 0.128 | [17] -0.032 | [18] 0.066 | [19] -0.03 | [20] -0.053
